Out of some 310,000 compounds screened, about 3,900 (1.3%) were called active.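 The calls were made as follows: active = calcium-response B-score plate-corrected more than 3 library SD below zero, starting fluorescence within 5 deviations, no agonist response on first addition; inactive = the rest.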 The list comes from a sample in which actives are over-represented; it also holds similar structures and randomly drawn compounds.

In PubChem BioAssay AID588676 (Johns Hopkins Ion Channel Center, 2011) one finds B-score data, which are given here for 104 molecules.

The target in the experiment is Mas-related G-protein coupled receptor member X1 (Homo sapiens) (UniProt Q96LB2). Description: antagonists of human MrgX1 receptor, primary screen, HEK293 cells, Fluo-4 calcium flux (AID 588676).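 As to B-score: peak minus trough fluorescence over baseline after final BAM8-22 challenge near maximal dose.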 The settings on record: Fluo-4, BAM8-22 antagonism, at 10 µM; stronger effect = lower value.
Mas-related G-protein coupled receptor member X1 (Homo sapiens), sequence (Q96LB2 whole entry, looked up): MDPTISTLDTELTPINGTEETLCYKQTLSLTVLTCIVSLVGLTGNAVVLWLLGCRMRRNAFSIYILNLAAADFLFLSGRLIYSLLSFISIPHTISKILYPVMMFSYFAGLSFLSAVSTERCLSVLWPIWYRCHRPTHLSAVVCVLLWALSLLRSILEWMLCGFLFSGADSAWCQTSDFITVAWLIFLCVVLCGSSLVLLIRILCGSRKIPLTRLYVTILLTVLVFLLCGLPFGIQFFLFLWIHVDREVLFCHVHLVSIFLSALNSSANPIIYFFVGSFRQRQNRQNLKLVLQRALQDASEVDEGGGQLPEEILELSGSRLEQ
Consider `CCOC(=O)C1CN(S(=O)(=O)c2ccc(OC)cc2)c2cc(Cl)ccc2O1` (centres undefined), for which the B-score entry was “inactive”.
`Cn1nccc1C(=O)NC1CCCc2c1cnn2-c1ccccc1F` (centres undefined): the B-score result was “inactive”.
As to `CCOc1ccc(S(=O)(=O)NCCC(=O)N2CCCCCCC2)cc1`, the B-score result is “inactive”.
The value for `CCOC(=O)Cc1csc(SCc2cc(=O)oc3cc(O)ccc23)n1` was -5.51 (active); that for `COc1cccc2sc(N(CCCN(C)C)C(=O)CCS(=O)(=O)c3ccccc3)nc12` was “inactive”.
With `CCOCCCN1C(=O)C2C(C(=O)Nc3ccc(OCC)cc3)C3C=CC2(O3)C1C(=O)NC1CCCCC1` (centres undefined), the B-score result is “inactive”.
The value for `CCC(=O)NCc1cc(-c2nn(C)c(=O)c3ccccc23)ccc1OC` was “inactive”; that for `OC(c1ccccc1)c1nccn1Cc1ccccc1` (centres undefined) was “inactive”.
`Clc1ccc(-c2nnc(-c3ccccc3)nc2N2CCSCC2)cc1`: the B-score result was “inactive”.
To `C/C(=N/N1CCN(Cc2cccc3ccccc23)CC1)c1cccnc1` belongs “inactive”; to `CN1CCN(Cc2c(C(=O)N3CCc4ccccc4C3)nc3ccc(Cl)cn23)CC1`, “inactive”; to `O=c1cc(CO)oc(C(Nc2cccc([N+](=O)[O-])c2)c2ccccn2)c1O` (centres undefined), -4.59 (active).
As to `Nc1[nH][nH]c(=O)c1N=Nc1ccc2c(c1)OCO2`, the B-score result was “inactive”.
With `CCOCCOCCC(C(=O)O)P(=O)(c1ccccc1)c1ccccc1` (centres undefined), the B-score entry was “inactive”.
As to `COc1cc(C2/C(=C(\O)c3ccc4c(c3)CC(C)O4)C(=O)C(=O)N2Cc2ccco2)ccc1O` (centres undefined), the B-score is -5.81 (active).
To `COc1ccc(C2(O)C(=O)Nc3ccccc32)cc1` (centres undefined) belongs “inactive”; to `CSCC[C@H](NC(=O)N1CCn2c1nc1ccccc12)C(=O)NCc1ccc2c(c1)OCO2`, “inactive”; to `Cn1cnnc1SCC(=O)NNC(=O)COc1ccc(Br)cc1`, “inactive”.
The value for `COc1ccccc1CNC(=O)C1CCCN(S(=O)(=O)c2cccc3cccnc23)C1` (centres undefined) was “inactive”; that for `Cc1cccc(NC(=O)COc2ccc(Br)cc2C)n1` was “inactive”.
For `Cc1ccc(CNC(=O)CSc2nnc3c(n2)[nH]c2ccc(F)cc23)cc1`, the B-score was -5.01 (active).
With `O=S(=O)(NC1CCCCC1N1CCCCC1)c1ccc(Cl)cc1` (centres undefined), the B-score entry was “inactive”.
Take `COc1ccc(C(=O)CSc2n[nH]c(N)n2)cc1`: the B-score was -4.92 (active).
With `CCCOc1ccc(N2C(=O)CC(N(CCc3ccc(S(N)(=O)=O)cc3)C(C)=O)C2=O)cc1` (centres undefined), the B-score entry is “inactive”.
The value for `COc1ccc(NC(=S)N2N=CCC2c2ccccc2)cc1` (centres undefined) was -7.31 (active); that for `Cc1c(C)c(C)c(S(=O)(=O)NCCc2ccccn2)c(C)c1C` was “inactive”; that for `COC(=O)[C@@H]1C[C@@]2(O)[C@@H](O)[C@@H](O)[C@@H](O)C[C@H]2N1Cc1ccc(C)s1` was “inactive”.
On to `CCc1nn(CC(=O)N2CCN(c3cc(C)ccc3C)CC2)c(=O)c2cc3occc3n12`, for which the B-score entry was “inactive”.
Take `CC1(C)C(C=C(Cl)Cl)C1C(=O)NC(O)C(=O)c1ccccc1` (centres undefined): the B-score entry was “inactive”.
On to `C=CCOc1cccc(C2C(C(=O)c3ccc(C)o3)=C(O)C(=O)N2c2nnc(C)s2)c1` (centres undefined), for which the B-score is -4.61 (active).
As for `CCCn1nc2cc(C(=O)NCc3ccccc3)ccc2c1OCC`, the B-score entry is “inactive”.
On to `CNC(=O)c1csc(-c2ccccc2)n1`, for which the B-score entry was “inactive”.
Take `COc1ccc(OCCCC(=O)OC(C)C(=O)Nc2ccccc2[N+](=O)[O-])cc1` (centres undefined): the B-score result is “inactive”.
For the molecule `O=C(NCCCN1CCCC1=O)c1ccc(S(=O)(=O)Nc2ccccc2)cc1`, the B-score result is “inactive”.
To `O=C1CC(c2c(F)cccc2Cl)C(n2cncn2)C(O)=C1C1NCCc2ccccc21` (centres undefined) belongs “inactive”.
In the case of `CCc1cc2c(NC(Cc3ccccc3)C(=O)O)ncnc2s1` (centres undefined), the B-score entry was “inactive”.
In the case of `Cc1nn(-c2ccccc2)c(C)c1NC(=O)CCl`, the B-score result is “inactive”.
The value for `CCOC(=O)C1=C(O)CSC1=Nc1cccc(Cl)c1` was -5.49 (active); that for `CCc1ccc(-c2cc3c(=O)n(CC(=O)NCCCN4CCN(Cc5ccccc5)CC4)nc(C)n3n2)cc1` was “inactive”.
On to `Cc1ccccc1OCCC(=O)OCC(=O)NC(C)c1ccccc1` (centres undefined), for which the B-score entry was “inactive”.
Take `COC(=O)C1=C(O)/C(=C/c2ccc(OCC(=O)Nc3ccccc3)cc2)N=C1C`: the B-score entry was “inactive”.
Regarding `Cc1nn(-c2ccccc2)c(=O)c2noc(C)c12`, the B-score result is “inactive”.
The value for `Cc1ccc2cc(CN(c3ccc(C)c(C)c3)S(C)(=O)=O)c(=O)[nH]c2c1` was “inactive”.
As to `Cc1ccc(CNC(=O)CCNS(=O)(=O)c2ccc(Br)s2)cc1`, the B-score entry is “inactive”.
With `CCOc1ccc(C(=O)N(Cc2ccc(N(C)C)cc2)C2CCS(=O)(=O)C2)cc1` (centres undefined), the B-score entry is “inactive”.
Regarding `N#Cc1cccc(CN2CCC(=O)N([C@H](CO)c3ccccc3)CC2)c1`, the B-score entry was “inactive”.
In the case of `Cc1ccc(N2C(=O)C3C4C=CC(CC4)C3C2=O)cc1Br` (centres undefined), the B-score result is “inactive”.
Take `O=C(Cc1ccccc1)Nc1cccc(C(=O)N/N=C/c2ccco2)c1`: the B-score is -18.1 (active).
For the molecule `O=C(Nc1ccc(Br)cc1F)C1CC(=O)N(C2CCCCC2)C1` (centres undefined), the B-score was -6.01 (active).
Take `CCOc1ccc(NC(=O)[C@H](C)NC(=O)C2CC(=O)N(c3ccc(OC)cc3)C2)cc1` (some centres undefined): the B-score result is “inactive”.
To `CCCNC(=O)CSc1nc(Cc2ccccc2)nc2ccccc12` belongs “inactive”; to `COc1cc2c(cc1OC)C(C(C)C)=NC(C)(C)C2`, “inactive”.
To `O=C(COc1ccc(Cl)cc1)NC(=S)Nc1ccccc1N1CCOCC1` belongs -5.65 (active).
For the molecule `CCOC(=O)c1sc(NC(=O)CSc2nnc(-c3ccco3)o2)c(C(=O)OCC)c1C`, the B-score result was “inactive”.
Consider `CCC(=O)N(C)C(c1ccccc1Cl)c1nnnn1-c1c(C)cccc1C` (centres undefined), for which the B-score result was “inactive”.
The value for `O=[N+]([O-])c1cccc(S(=O)(=O)NCc2ccccn2)c1` was “inactive”.
Turning to `Cc1ccc(S(=O)(=O)N2CCN(S(=O)(=O)N3CCOCC3)CC2)cc1`, the B-score entry was “inactive”.
For the molecule `CCCCCC(=O)N1CCN(S(=O)(=O)c2ccc3c(c2)OCCCO3)CC1`, the B-score is -12 (active).
To `COc1ccccc1OCCC(=O)OCC(=O)NCc1ccccc1` belongs “inactive”; to `CCOC(=O)c1c(C)nc(-c2ccccc2)nc1NC(=O)C(C)C`, “inactive”.
Take `Cc1ccc(Nc2cc(C)nc3c(C)ccc([N+](=O)[O-])c23)cc1`: the B-score entry is “inactive”.
`COc1cccc(CNC(=O)CN(C)S(=O)(=O)c2ccc3c(c2)c(=O)n(C)c(=O)n3C)c1`: the B-score result was “inactive”.
Turning to `O=C(O)CCc1nc2cc(Cl)ccc2n(Cc2ccccc2)c1=O`, the B-score entry is “inactive”.
Consider `O=C(NN1C(=O)C2CCCCC2C1=O)c1ccco1` (centres undefined), for which the B-score entry is “inactive”.
Regarding `O=C1CCCN1C(=O)COc1ccc([N+](=O)[O-])cc1`, the B-score entry was “inactive”.
Take `O=C(O)c1ccc2c(c1)C(=O)N(NC(=O)c1ccc(O)cc1)C2=O`: the B-score result was “inactive”.
With `COC1=C(N2CCOCC2)C(=O)c2ccccc2C1=O`, the B-score result is “inactive”.
In the case of `O=C(Nc1ccc(C(=O)O)c(O)c1)c1ccccc1`, the B-score result is “inactive”.
On to `COc1ccc(-c2cc(C(F)(F)F)nc(SCCC(=O)NCc3ccco3)n2)cc1`, for which the B-score entry was “inactive”.
As for `CN(C)N1C(N)=C(C#N)C(c2ccc(Br)cc2)C2=C1CCCC2=O` (centres undefined), the B-score entry was “inactive”.
In the case of `Cc1ccc(S(=O)(=O)CCC(=O)OCC(=O)N(C)C2CCS(=O)(=O)C2)cc1` (centres undefined), the B-score entry was “inactive”.
Turning to `Cc1cccn2c(=O)c(/C=C3\SC(=S)N(CC(C)C)C3=O)c(NCCCOC(C)C)nc12`, the B-score is -11.6 (active).
In the case of `CCCOc1ccc(CNC(=O)C2CCN(c3nn4c(=O)cc(C)nc4s3)CC2)cc1`, the B-score result was “inactive”.
The value for `CCOC(=O)CNC(=O)CSc1ncccc1-c1nc2ccccc2[nH]1` was “inactive”; that for `O=C(CCn1ccc([N+](=O)[O-])n1)Nc1nccs1` was -5.19 (active); that for `Cc1ccc(S(=O)(=O)Nc2nc3ccccc3nc2N2CCc3ccccc3C2)cc1` was “inactive”.
For the molecule `Cn1c(NC(=O)c2ccco2)c(-c2ccccc2Cl)c(=O)c2ccccc21`, the B-score result was “inactive”.
On to `CCS(=O)(=O)c1ccc2c(c1)N(S(=O)(=O)c1ccccc1)CC(C(=O)O)O2` (centres undefined), for which the B-score was -4.74 (active).
For `Cc1ccc(S(=O)(=O)N2CCN(C(=O)N3CCOCC3)CC2)c(C)c1`, the B-score result is “inactive”.
On to `O=C(Nc1cc(S(=O)(=O)N2CCOCC2)ccc1Cl)c1cc(=O)c2ccccc2o1`, for which the B-score result is “inactive”.
`CN(C)CCCn1c(=O)n(Cc2ccccc2)c(=O)c2c3c(sc21)CCCCC3`: the B-score entry was “inactive”.
With `COc1cc(CCC(=O)OCC(=O)Nc2cccc(S(N)(=O)=O)c2)cc(OC)c1OC`, the B-score result is “inactive”.
`O=[N+]([O-])c1ccc2nc(-c3ccccn3)[nH]c2c1`: the B-score result was “inactive”.
On to `COc1ccc(-c2nn(C)c(=O)c3ccccc23)cc1NC(=O)COc1ccccc1`, for which the B-score was -8.18 (active).
`CC(=O)c1cc(-c2ccccc2)n(CCC(=O)NC2CCCCCC2)c1C`: the B-score entry was “inactive”.
As for `CCOC(=O)N1CCN(C(=O)COc2ccc(Br)cc2)CC1`, the B-score result was “inactive”.
`CC(C)CNC(=O)COC(=O)/C=C/c1ccco1`: the B-score result was “inactive”.
Turning to `COc1cc(CCC(=O)Nc2ccncc2Cl)cc(OC)c1OC`, the B-score is -6.22 (active).
In the case of `Cc1ccccc1OCC(=O)NNC(=O)c1cc(S(=O)(=O)N(C)C)ccc1N1CCCC1`, the B-score is -7.66 (active).
In the case of `COc1ccc(/C(O)=C2/C(=O)C(=O)N(CC3CCCO3)C2c2ccc(OC)c(OC)c2)cc1` (centres undefined), the B-score result was “inactive”.
To `CCOC(=O)CNC(=O)CSc1nnc(COc2ccc(Cl)cc2)n1CC` belongs “inactive”; to `CC(C)OCCCNc1ncnc2c1[nH]c1ccc(F)cc12`, -12 (active).
To `Cc1cccc(OCC(=O)NC(=S)Nc2ccccc2N2CCOCC2)c1` belongs “inactive”; to `COc1ccc(N2CCN(CCCNC(=O)C3CCN(S(=O)(=O)N4CCOCC4)CC3)CC2)cc1`, “inactive”.
`O=[N+]([O-])c1ccc(NCCCN2CCOCC2)c(Cl)c1`: the B-score result is “inactive”.
To `Oc1ccccc1C=NC1CCCCC1N=Cc1ccccc1O` (centres undefined) belongs “inactive”; to `CCN(C(=O)CSc1nnc2ccccn12)C1CCS(=O)(=O)C1` (centres undefined), -5.04 (active).
For the molecule `CCOC(=O)Cn1c(O)c(N=NC(=O)CNC(=O)Cc2ccccc2)c2ccccc21`, the B-score result is “inactive”.
For the molecule `O=C(Nc1ccc(Cl)cc1)C1c2cccc[n+]2CC(=O)N1Cc1ccc2c(c1)OCO2` (centres undefined), the B-score was -6.48 (active).
To `O=C(Nc1nnc(-c2ccccc2F)s1)c1ccccc1F` belongs “inactive”.
Regarding `O=C1CCC(C(=O)N2CCC(O)(c3ccccc3)CC2)CN1CCc1ccccc1` (centres undefined), the B-score result was “inactive”.
In the case of `O=C(Cc1c(F)cccc1Cl)Nc1ccc(-n2cnnn2)cc1`, the B-score result is “inactive”.
For `CC(C)(C)c1ccc(C(CC(=O)O)NS(=O)(=O)Cc2ccccc2)cc1` (centres undefined), the B-score result was “inactive”.
Take `C/C(=N/O)c1ccc(N2C(=O)C3C4C=CC(C3C2=O)C2C3C(=O)N(c5ccc(/C(C)=N/O)cc5)C(=O)C3C42)cc1` (centres undefined): the B-score entry was “inactive”.
